About 79,000 compounds went through this panel and 15% of them were active in at least one assay; those are over-represented in the sample as a whole. Activity calls are given as the source filed them. Rule as the data show it: active = growth inhibition above about 70%; inactive = the rest.
Experiments:
[1] = NCI Yeast Anticancer Drug Screen. Data for the rad52 strain (AID 147);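 also: 0% = growth of vehicle-treated control cultures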; conditions: S. cerevisiae rad52 mutant growth inhibition, stronger effect = higher value
Procedure, shortened: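 Genetically altered yeast (DNA damage repair defect) treated with compound; inhibition calculated relative to vehicle.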

[2] = NCI Yeast Anticancer Drug Screen. Data for the wt1 strain (AID 149);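 also: 0% = growth of vehicle-treated wt1 cultures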; conditions: S. cerevisiae wt1 strain (SPY 50644) growth inhibition, stronger effect = higher value
Procedure, shortened: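 Using yeast strain wt1, compound-induced growth inhibition was determined against vehicle-treated cultures.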

[3] = NCI Yeast Anticancer Drug Screen. Data for the rad50EPP+ strain (AID 151);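 also: 0% = growth of vehicle-treated control cultures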; conditions: S. cerevisiae rad50 mutant strain, stronger effect = higher value
Procedure, shortened: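 Strain rad50EPP+; compound exposure; % growth inhibition vs vehicle.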

[4] = NCI Yeast Anticancer Drug Screen. Data for the mgt1 strain (AID 153); conditions: S. cerevisiae mgt1 mutant growth inhibition, stronger effect = higher value
Procedure, shortened: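 Read-out: yeast growth inhibition vs vehicle control. Strain mgt1, drawn from a panel altered in DNA damage repair or cell cycle control.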

[5] = NCI Yeast Anticancer Drug Screen. Data for the rad50 strain (AID 155);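 also: 0% = growth of vehicle-only cultures of the same strain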; conditions: S. cerevisiae rad50 strain growth inhibition, stronger effect = higher value
Procedure, shortened: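 Relative growth inhibition (compound vs vehicle) was measured in yeast with a defined repair-gene alteration.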

[6] = NCI Yeast Anticancer Drug Screen. Data for the mec2-1 strain (AID 157); conditions: S. cerevisiae mec2-1 strain, stronger effect = higher value
Procedure, shortened: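 Cells of the genetically defined mec2-1 yeast strain are incubated with test compound. Inhibition of growth is calculated against vehicle-treated controls.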

[7] = NCI Yeast Anticancer Drug Screen. Data for the rad14 strain (AID 159);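 also: 0% = growth of vehicle-treated control cultures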; conditions: S. cerevisiae rad14 strain growth inhibition, stronger effect = higher value
Procedure, shortened: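 Screen for anticancer potential: a yeast strain altered in DNA damage repair is grown with compound, and reduced growth is quantified against vehicle controls.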

[8] = NCI Yeast Anticancer Drug Screen. Data for the sgs1 mgt1 strain (AID 161);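 also: 0% = growth of cultures given vehicle only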; conditions: S. cerevisiae sgs1 mgt1 strain, stronger effect = higher value
Procedure, shortened: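 Mutant yeast exposed to compound; growth scored against vehicle-only wells.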

[9] = NCI Yeast Anticancer Drug Screen. Data for the CLN2oe strain (AID 163);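 also: 0% = growth of vehicle-only control cultures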; conditions: S. cerevisiae CLN2oe strain, stronger effect = higher value
Procedure, shortened: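 Strain altered in cell-cycle control, incubated with compound; growth compared to solvent-treated controls.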

[10] = NCI Yeast Anticancer Drug Screen. Data for the cln2 rad14 strain (AID 165);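 also: 0% = growth equal to vehicle treated cultures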; conditions: S. cerevisiae cln2 rad14 strain, stronger effect = higher value
Procedure, shortened: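 The screen exposed genetically defined yeast (cln2 rad14) to test compounds and scored growth inhibition relative to vehicle-treated controls.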

[11] = NCI Yeast Anticancer Drug Screen. Data for the bub3 strain (AID 167); conditions: S. cerevisiae bub3 mutant strain, stronger effect = higher value
Procedure, shortened: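 Screening used yeast with an engineered genetic alteration affecting cell cycle control. Compound-exposed cultures were compared with vehicle cultures, and reduced growth was taken as inhibition.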

[12] = NCI Yeast Anticancer Drug Screen. Data for the wt2 strain (AID 169);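 also: 0% = growth of vehicle-treated yeast cultures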; conditions: S. cerevisiae wt2 strain growth inhibition, stronger effect = higher value
Procedure, shortened: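 Steps: yeast strain treated with compound; growth recorded; inhibition calculated relative to cultures given vehicle alone.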

[13] = NCI Yeast Anticancer Drug Screen. Data for the sgs1 strain (AID 173);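 also: 0% = growth of vehicle-only control cultures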; conditions: S. cerevisiae sgs1 mutant, stronger effect = higher value
Procedure, shortened: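 Inhibition of yeast growth served as the measure. The mutant strain was treated with each compound, and growth was normalised to cultures receiving vehicle alone.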

[14] = NCI Yeast Anticancer Drug Screen. Data for the mlh1 rad18 strain (AID 175); conditions: S. cerevisiae mlh1 rad18 strain growth inhibition, stronger effect = higher value
Procedure, shortened: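 Compound-treated yeast growth, normalised to vehicle controls. Strain bears defined DNA repair mutations.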

[15] = NCI Yeast Anticancer Drug Screen. Data for the rad18 strain (AID 177); conditions: S. cerevisiae rad18 mutant growth inhibition, stronger effect = higher value
Procedure, shortened: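 Inhibition values reflect reduced yeast growth compared with vehicle-treated controls, using a strain engineered with a DNA damage repair defect.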

[16] = at 5.0 µM (retest, dose inferred, filed as 0.5)
[17] = at 50.0 µM (retest, dose inferred, filed as 5.0)

Measured: growth inhibition

CCC(C)NC1=NCC(C)S1 (centres undefined)
inactive: [1]; at 1.2 µM -9% | [1]; at 3.7 µM -12% | [1]; at 11.0 µM -12% | [1]; at 33.0 µM -29% | [1]; at 100.0 µM -17% | [2]; at 1.2 µM -22% | [2]; at 3.7 µM -14% | [2]; at 11.0 µM -24% | [2]; at 33.0 µM -34% | [2]; at 100.0 µM -28% | [3]; at 1.2 µM -40% | [3]; at 3.7 µM -38% | [3]; at 11.0 µM -27% | [3]; at 33.0 µM -37% | [3]; at 100.0 µM -75% | [4]; at 1.2 µM -18% | [4]; at 3.7 µM -15% | [4]; at 11.0 µM -13% | [4]; at 33.0 µM -19% | [4]; at 100.0 µM -25% | [5]; at 1.2 µM -29% | [5]; at 3.7 µM -20% | [5]; [16] 44% | [5]; at 11.0 µM -32% | [5]; at 33.0 µM -34% | [5]; [17] 41% | [5]; at 50.0 µM 64.1% | [5]; at 100.0 µM -33% | [6]; at 1.2 µM -40% | [6]; at 3.7 µM -48% | [6]; [16] 42% | [6]; at 11.0 µM -63% | [6]; at 33.0 µM -51% | [6]; [17] 36% | [6]; at 50.0 µM 28.9% | [6]; at 100.0 µM -39% | [7]; at 1.2 µM -17% | [7]; at 3.7 µM -15% | [7]; at 11.0 µM -22% | [7]; at 33.0 µM -21% | [7]; at 100.0 µM -25% | [8]; [16] -9% | [8]; [17] 30% | [8]; at 50.0 µM 58.2% | [9]; at 1.2 µM -5% | [9]; at 3.7 µM 1% | [9]; at 11.0 µM -9% | [9]; at 33.0 µM 0% | [9]; at 100.0 µM -8% | [10]; [16] 44% | [10]; [17] 49% | [10]; at 50.0 µM 65.7% | [11]; at 1.2 µM -6% | [11]; at 3.7 µM -9% | [11]; [16] 19% | [11]; at 11.0 µM -8% | [11]; at 33.0 µM -16% | [11]; at 50.0 µM 57.7% | [11]; at 100.0 µM -17% | [12]; at 1.2 µM -20% | [12]; at 3.7 µM -21% | [12]; at 11.0 µM -28% | [12]; at 33.0 µM -26% | [12]; at 100.0 µM -22% | [13]; at 1.2 µM -26% | [13]; at 3.7 µM -21% | [13]; at 11.0 µM -16% | [13]; at 33.0 µM -38% | [13]; at 100.0 µM -29% | [14]; [16] 47% | [14]; [17] 27% | [14]; at 50.0 µM 62.6%
active: [11]; [17] 98%

C(=Nc1ccc(-c2cc(-c3ccccc3)nc3ccc4ccccc4c23)cc1)c1ccccc1
inactive: [1]; at 1.2 µM 34% | [1]; at 3.7 µM 40% | [1]; at 11.0 µM 37% | [1]; at 33.0 µM 53% | [2]; at 1.2 µM 26% | [2]; at 3.7 µM 24% | [2]; at 11.0 µM 9% | [2]; at 33.0 µM 31% | [2]; at 100.0 µM 57% | [3]; at 1.2 µM 16% | [3]; at 3.7 µM 7% | [3]; at 11.0 µM 15% | [3]; at 33.0 µM 10% | [3]; at 100.0 µM 6% | [4]; at 1.2 µM 21% | [4]; at 3.7 µM 11% | [4]; at 11.0 µM 12% | [4]; at 33.0 µM 10% | [4]; at 100.0 µM 47% | [5]; at 1.2 µM 23% | [5]; at 3.7 µM 24% | [5]; [16] 20% | [5]; at 11.0 µM 42% | [5]; at 33.0 µM 52% | [5]; [17] 54% | [5]; at 50.0 µM 50.2% | [5]; at 100.0 µM 68% | [6]; at 1.2 µM 11% | [6]; at 3.7 µM 5% | [6]; [16] 17% | [6]; at 11.0 µM 16% | [6]; at 33.0 µM 14% | [6]; at 50.0 µM 33% | [6]; at 100.0 µM 31% | [7]; at 1.2 µM 24% | [7]; at 3.7 µM 20% | [7]; at 11.0 µM 21% | [7]; at 33.0 µM 38% | [7]; at 100.0 µM 34% | [8]; [16] 11% | [8]; at 50.0 µM 55.2% | [9]; at 1.2 µM 29% | [9]; at 3.7 µM 24% | [9]; at 11.0 µM 34% | [9]; at 33.0 µM 38% | [9]; at 100.0 µM 37% | [10]; [16] 25% | [10]; at 50.0 µM 14.7% | [11]; at 1.2 µM -9% | [11]; at 3.7 µM -13% | [11]; [16] 12% | [11]; at 11.0 µM -5% | [11]; at 33.0 µM 14% | [11]; at 50.0 µM 50.8% | [11]; at 100.0 µM 31% | [12]; at 1.2 µM -22% | [12]; at 3.7 µM -21% | [12]; at 11.0 µM -17% | [12]; at 33.0 µM 62% | [13]; at 1.2 µM 28% | [13]; at 3.7 µM 18% | [13]; at 11.0 µM 25% | [13]; at 33.0 µM 36% | [13]; at 100.0 µM 64% | [14]; [16] 20% | [14]; at 50.0 µM 57.6% | [15]; at 1.2 µM 30% | [15]; at 3.7 µM 32% | [15]; at 11.0 µM 44% | [15]; at 33.0 µM 68%
active: [1]; at 100.0 µM 76% | [6]; [17] 72% | [8]; [17] 92% | [10]; [17] 75% | [11]; [17] 89% | [12]; at 100.0 µM 81% | [14]; [17] 85% | [15]; at 100.0 µM 73%

Cc1nc2ccccc2nc1NNc1ccccc1
inactive: [1]; at 1.2 µM -5% | [1]; at 3.7 µM -8% | [1]; at 11.0 µM -4% | [1]; at 33.0 µM 4% | [1]; at 100.0 µM 24% | [2]; at 1.2 µM 4% | [2]; at 3.7 µM 9% | [2]; at 11.0 µM 14% | [2]; at 33.0 µM 17% | [2]; at 100.0 µM 20% | [3]; at 1.2 µM -9% | [3]; at 3.7 µM -5% | [3]; at 11.0 µM 22% | [3]; at 33.0 µM 65% | [4]; at 1.2 µM 4% | [4]; at 3.7 µM 3% | [4]; at 11.0 µM 3% | [4]; at 33.0 µM -13% | [4]; at 100.0 µM 26% | [5]; at 1.2 µM -6% | [5]; at 3.7 µM -12% | [5]; [16] 17% | [5]; at 11.0 µM 9% | [5]; at 33.0 µM 46% | [5]; [17] 34% | [5]; at 100.0 µM 60% | [6]; at 1.2 µM -2% | [6]; at 3.7 µM 0% | [6]; [16] -7% | [6]; at 11.0 µM 9% | [6]; at 33.0 µM 11% | [6]; [17] 39% | [6]; at 50.0 µM 41.6% | [6]; at 100.0 µM 22% | [7]; at 1.2 µM -3% | [7]; at 3.7 µM -7% | [7]; at 11.0 µM 0% | [7]; at 33.0 µM 7% | [7]; at 100.0 µM 38% | [8]; [16] 13% | [8]; [17] 32% | [8]; at 50.0 µM 36% | [9]; at 1.2 µM -7% | [9]; at 3.7 µM -2% | [9]; at 11.0 µM 10% | [9]; at 33.0 µM 18% | [9]; at 100.0 µM 18% | [10]; [17] 48% | [10]; at 50.0 µM -11.8% | [11]; at 1.2 µM 6% | [11]; at 3.7 µM 9% | [11]; [16] 38% | [11]; at 11.0 µM 28% | [11]; at 33.0 µM 51% | [11]; [17] 44% | [11]; at 100.0 µM 63% | [12]; at 1.2 µM 3% | [12]; at 3.7 µM 5% | [12]; at 11.0 µM 14% | [12]; at 33.0 µM 23% | [12]; at 100.0 µM 22% | [13]; at 1.2 µM 1% | [13]; at 3.7 µM 1% | [13]; at 11.0 µM 8% | [13]; at 33.0 µM 16% | [13]; at 100.0 µM 24% | [14]; [16] -8% | [14]; [17] 28% | [14]; at 50.0 µM 56.6% | [15]; at 1.2 µM -3% | [15]; at 3.7 µM -2% | [15]; at 11.0 µM -5% | [15]; at 33.0 µM 30% | [15]; at 100.0 µM 58%
active: [3]; at 100.0 µM 84% | [5]; at 50.0 µM 81.3% | [10]; [16] 79% | [11]; at 50.0 µM 74%
